Values joined by “and” are separate entries in the source; they are usually repeats but may differ in a detail not shown here. Equal entries are not always repeated. About 79,000 compounds went through this panel and 15% of them were active in at least one assay; those are over-represented in the sample as a whole. Active and inactive are the calls of the source. No stated cut-off is given here; in the data, active means growth inhibition above about 70%; inactive means the rest. Where a SMILES comes first, the peptide text is derived from it.

The record followed here is PubChem BioAssay (NCI).

One test in a line: NCI Yeast Anticancer Drug Screen. Data for the sgs1 mgt1 strain (AID 161).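 Further: 0% = growth of cultures given vehicle only.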 To be noted: S. cerevisiae sgs1 mgt1 strain, stronger effect = higher value; at 50.0 µM unless noted. The method in brief: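 Genetically altered yeast, compound exposure, growth inhibition relative to vehicle.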
`O=C(C[n+]1ccccc1)c1ccc(O)c(I)c1`: the growth inhibition is 21.9% (inactive).
Still for that read-out and setting: the same measure for `O=C1C(O)=C(O)C(Br)=C/C1=C(/c1ccccc1S(=O)(=O)O)c1cc(Br)c(O)c(O)c1O`: 15.5% (inactive); for `COC1OC2COC(C)(C)OC2C2OC(C)(C)OC12` (stereo not given): 6.45% (inactive).
For the molecule `C=CCNc1nc(Cl)nc2c1cnn2C`, the growth inhibition is -2.95% (inactive).
`O=C(O)/C=C\C(=O)Nc1ccc2c(c1)Cc1cc(O)ccc1-2`: the growth inhibition was 17.8% (inactive).
Same read-out and setting: the same measure for `CCCCC(Sc1nn(C2OC(COC(=O)c3ccccc3)C(OC(=O)c3ccccc3)C2OC(=O)c2ccccc2)c(=O)[nH]c1=O)C(=O)OCC` (stereo not given): -21.4% (inactive); for `NC(Cc1ccccc1)C(=O)NC(Cc1ccccc1)C(=O)O` (stereo not drawn) (H-Phe-Phe-OH; configuration not given here): 12.6% (inactive) and -2.9% (inactive).
Same read-out and setting: to `O=C(O)C(=O)Nc1ccccc1` belongs -5.5% (inactive); to `COC1/C=C/OC2(C)Oc3c(C)c(O)c4c(c3C2=O)C(N)=C(NC2CC2)C(=NC(=O)/C(C)=C\C=C\C(C)C(O)C(C)C(O)C(C)C(OC(C)=O)C1C)C4=O` (stereo not given), 41.2% (inactive).
On the same count and under the same terms, to `CCCCCCN1COCC(COc2ccc(Cl)cc2)OC1` (stereo not given) belongs 36.9% (inactive); to `Nc1nc(=S)c2c(ncn2CCO)[nH]1`, 15.3% (inactive).
`Cn1ccnc1Sc1c([N+](=O)[O-])ncn1C`: the growth inhibition was 3.25% (inactive).
Same read-out and setting: the same measure for `CCN(CC)CCNc1cc(OC)c(OC)cc1[N+](=O)[O-]`: 5.7% (inactive); for `CC1=Nc2cc(Cl)c(Cl)cc2N(C)/C1=C/C1=C(Cl)C(=O)c2cc3c(Cl)ccc(Cl)c3cc2C1=O`: 13.1% (inactive).
The same measure, in the same setting: to `O=C1OC(=O)C2C3CC(C(Br)C3Br)C12` (stereo not given) belongs 7.8% (inactive); to `CCOC(=N)n1c(=O)n(C2=NCCN2)c2ccccc21`, -48.5% (inactive); to `CCOC(=O)C(CC(C)C)NC(=O)c1ccc(C)c(OCc2ccccc2)c1[N+](=O)[O-]` (stereo not given), 37.9% (inactive).
Take `CN1CCC(O)CC1`: the growth inhibition is -11.3% (inactive).
On the same count and under the same terms, to `Cc1cccc(C)c1NC(=S)N/C=C(\C#N)C(N)=O` belongs -25% (inactive); to `Clc1c(Cl)c(Cl)c(C[n+]2c(Cl)sc3ccccc32)c(Cl)c1Cl`, 5.05% (inactive); to `Cc1ccc(NC(=O)C(=O)CC(=O)c2sc(Nc3c(C)cccc3C)nc2C)cc1C`, 1.85% (inactive).
Same read-out and setting: the same measure for `CC(=O)Nc1cccc(N=Cc2ccc(N(CCOS(C)(=O)=O)CCOS(C)(=O)=O)cc2C)c1`: 40.4% (inactive); for `COC(=O)c1ccccc1NC(=O)c1c(-c2ccccc2Cl)noc1C`: 88.6% (active).
On the same count and under the same terms, to `CC(=O)CC(=O)Nc1ccc2ccccc2c1` belongs -8.3% (inactive); to `CC1(C)CC(O)CC(C)(C)N1`, -1.6% (inactive).
As for `Nc1c(F)cc(I)cc1F`, the growth inhibition was -2.2% (inactive).
Take `Nc1nc2cc3nc(N)c(N)nc3cc2nc1N`: the growth inhibition is 13.1% (inactive).
On the same count and under the same terms, the same measure for `O=C1CCCCCCCCCCCCCCCCC1`: -11.3% (inactive); for `O=C(c1cccc(C(=O)N2CCOCC2)n1)N1CCOCC1`: -3.5% (inactive); for `COC1COCOC1C(OC)C1OCOCC1OC` (stereo not given): -8.15% (inactive).
The same measure, in the same setting: the same measure for `CCOC(C)=Nc1cc(OC)cc2c1NC(=O)CCS2`: -36.6% (inactive); for `COc1ccc(-c2cccc(C(=O)O)c2C(=O)O)cc1OC`: 0.4% (inactive).
Regarding `O=C1c2cccc3cc([N+](=O)[O-])cc(c23)C(=O)N1C(CO)(CO)CO`, the growth inhibition was 30.1% (inactive).
The same measure, in the same setting: to `Nc1nc2c(c(=O)[nH]1)N(C=O)C(CCNc1ccc(C(=O)NC(CCC(=O)O)C(=O)O)cc1)CN2` (stereo not given) belongs 2.55% (inactive); to `CCCC(c1ccc(N(C)C)cc1)c1ccc(N(C)C)cc1`, -2.75% (inactive).
On the same count and under the same terms, to `c1ccc2c(c1)/C(=N/c1nccs1)N/C2=N\c1nccs1` belongs -12.2% (inactive); to `CC1CCCN2C(=O)CN(c3ccccc3)CC(=O)N12` (stereo not given), -4.7% (inactive).
On the same count and under the same terms, the same measure for `O=c1[nH]c(=O)c2nc3c(=O)[nH]c(=O)[nH]c3nc2[nH]1`: 0.95% (inactive).
Take `Nc1ncc2c(n1)-c1ccccc1OC2`: the growth inhibition is -12.4% (inactive).
As to `CN(C)c1ccc(O[Si](Oc2ccc(N(C)C)cc2)(Oc2ccc(N(C)C)cc2)Oc2ccc(N(C)C)cc2)cc1`, the growth inhibition was 25.8% (inactive).

A further test is described as follows: NCI Yeast Anticancer Drug Screen. Data for the cln2 rad14 strain (AID 165).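 Further: 0% = growth equal to vehicle treated cultures.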 The note with it: S. cerevisiae cln2 rad14 strain, stronger effect = higher value; at 50.0 µM unless noted. In short, it runs like this: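 Each compound was tested on cln2 rad14 yeast. Inhibition of growth was calculated against vehicle-exposed controls.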
Turning to `O=C(C[n+]1ccccc1)c1ccc(O)c(I)c1`, the growth inhibition was 21.7% (inactive).
Still for that read-out and setting: to `O=C1C(O)=C(O)C(Br)=C/C1=C(/c1ccccc1S(=O)(=O)O)c1cc(Br)c(O)c(O)c1O` belongs 1.8% (inactive); to `COC1OC2COC(C)(C)OC2C2OC(C)(C)OC12` (stereo not given), -6.25% (inactive).
On the same count and under the same terms, the same measure for `C=CCNc1nc(Cl)nc2c1cnn2C`: -21.3% (inactive); for `O=C(O)/C=C\C(=O)Nc1ccc2c(c1)Cc1cc(O)ccc1-2`: 25.7% (inactive); for `CCCCC(Sc1nn(C2OC(COC(=O)c3ccccc3)C(OC(=O)c3ccccc3)C2OC(=O)c2ccccc2)c(=O)[nH]c1=O)C(=O)OCC` (stereo not given): -33.4% (inactive).
Same read-out and setting: the same measure for `NC(Cc1ccccc1)C(=O)NC(Cc1ccccc1)C(=O)O` (stereo not drawn) (H-Phe-Phe-OH; configuration not given here): -16.1% (inactive) and -19.3% (inactive).
With `O=C(O)C(=O)Nc1ccccc1`, the growth inhibition is -34.8% (inactive).
The same measure, in the same setting: the same measure for `COC1/C=C/OC2(C)Oc3c(C)c(O)c4c(c3C2=O)C(N)=C(NC2CC2)C(=NC(=O)/C(C)=C\C=C\C(C)C(O)C(C)C(O)C(C)C(OC(C)=O)C1C)C4=O` (stereo not given): 49% (inactive); for `CCCCCCN1COCC(COc2ccc(Cl)cc2)OC1` (stereo not given): 22.1% (inactive); for `Nc1nc(=S)c2c(ncn2CCO)[nH]1`: 3.4% (inactive).
With `Cn1ccnc1Sc1c([N+](=O)[O-])ncn1C`, the growth inhibition was 29.3% (inactive).
On the same count and under the same terms, the same measure for `CCN(CC)CCNc1cc(OC)c(OC)cc1[N+](=O)[O-]`: -7.45% (inactive); for `CC1=Nc2cc(Cl)c(Cl)cc2N(C)/C1=C/C1=C(Cl)C(=O)c2cc3c(Cl)ccc(Cl)c3cc2C1=O`: 25.1% (inactive); for `O=C1OC(=O)C2C3CC(C(Br)C3Br)C12` (stereo not given): -36.5% (inactive).
The same measure, in the same setting: the same measure for `CCOC(=N)n1c(=O)n(C2=NCCN2)c2ccccc21`: 1.95% (inactive); for `CCOC(=O)C(CC(C)C)NC(=O)c1ccc(C)c(OCc2ccccc2)c1[N+](=O)[O-]` (stereo not given): 0.6% (inactive).
On the same count and under the same terms, to `CN1CCC(O)CC1` belongs -0.35% (inactive).
Regarding `Cc1cccc(C)c1NC(=S)N/C=C(\C#N)C(N)=O`, the growth inhibition is -21.6% (inactive).
The same measure, in the same setting: to `Clc1c(Cl)c(Cl)c(C[n+]2c(Cl)sc3ccccc32)c(Cl)c1Cl` belongs -6.6% (inactive); to `Cc1ccc(NC(=O)C(=O)CC(=O)c2sc(Nc3c(C)cccc3C)nc2C)cc1C`, -27.7% (inactive); to `CC(=O)Nc1cccc(N=Cc2ccc(N(CCOS(C)(=O)=O)CCOS(C)(=O)=O)cc2C)c1`, 22.9% (inactive).
Still for that read-out and setting: the same measure for `COC(=O)c1ccccc1NC(=O)c1c(-c2ccccc2Cl)noc1C`: 46.9% (inactive); for `CC(=O)CC(=O)Nc1ccc2ccccc2c1`: -36.4% (inactive).
Still for that read-out and setting: the same measure for `CC1(C)CC(O)CC(C)(C)N1`: -2.6% (inactive).
For `Nc1c(F)cc(I)cc1F`, the growth inhibition is -43% (inactive).
Take `Nc1nc2cc3nc(N)c(N)nc3cc2nc1N`: the growth inhibition was 34.9% (inactive).
The same measure, in the same setting: to `O=C1CCCCCCCCCCCCCCCCC1` belongs -7.25% (inactive); to `O=C(c1cccc(C(=O)N2CCOCC2)n1)N1CCOCC1`, -19.4% (inactive); to `COC1COCOC1C(OC)C1OCOCC1OC` (stereo not given), -46.3% (inactive).
On the same count and under the same terms, to `CCOC(C)=Nc1cc(OC)cc2c1NC(=O)CCS2` belongs -50% (inactive); to `COc1ccc(-c2cccc(C(=O)O)c2C(=O)O)cc1OC`, -17.2% (inactive); to `O=C1c2cccc3cc([N+](=O)[O-])cc(c23)C(=O)N1C(CO)(CO)CO`, 27.5% (inactive).
The same measure, in the same setting: to `Nc1nc2c(c(=O)[nH]1)N(C=O)C(CCNc1ccc(C(=O)NC(CCC(=O)O)C(=O)O)cc1)CN2` (stereo not given) belongs -12.6% (inactive); to `CCCC(c1ccc(N(C)C)cc1)c1ccc(N(C)C)cc1`, 16.6% (inactive); to `c1ccc2c(c1)/C(=N/c1nccs1)N/C2=N\c1nccs1`, -25.6% (inactive).
With `CC1CCCN2C(=O)CN(c3ccccc3)CC(=O)N12` (stereo not given), the growth inhibition was 14.9% (inactive).
Still for that read-out and setting: the same measure for `O=c1[nH]c(=O)c2nc3c(=O)[nH]c(=O)[nH]c3nc2[nH]1`: -5.95% (inactive); for `Nc1ncc2c(n1)-c1ccccc1OC2`: -1.4% (inactive); for `CN(C)c1ccc(O[Si](Oc2ccc(N(C)C)cc2)(Oc2ccc(N(C)C)cc2)Oc2ccc(N(C)C)cc2)cc1`: 29.4% (inactive).
